Many of the other results were omitted from the sample, so hits are more common in it than they were.
CHX counter: Cycloheximide Counterscreen for Small Molecule Inhibitors of Shiga Toxin; cell reporter, cycloheximide protein synthesis inhibition counterscreen; max response, %; 300,000 compounds, 12% hits; AID 2314, 2010; in the data active = max response mostly above about 13%, no sharp cut-off; inactive = mostly below about 14%; note: read at 38.3 µM for the half of the compounds with a filed dose; 0% is about no effect
AmpC inh no detg: qHTS Inhibitors of AmpC Beta-Lactamase (assay without detergent). P00811. AmpC nitrocefin hydrolysis, absorbance 480 nm, 0.0001% Triton. Potency, µM (titrated, usually from 57.1 µM), inactives show at the top dose activity change, negative = inhibition, actives largely listed as inhibitors. 330,000 compounds, 0.52% hits;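 note: potency is the fitted concentration of half-maximal effect; plate controls were no compound for no effect and no enzyme for full effect; nearly all actives have a fitted effect of over 20% in size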
Target sequence (P00811 whole entry, looked up): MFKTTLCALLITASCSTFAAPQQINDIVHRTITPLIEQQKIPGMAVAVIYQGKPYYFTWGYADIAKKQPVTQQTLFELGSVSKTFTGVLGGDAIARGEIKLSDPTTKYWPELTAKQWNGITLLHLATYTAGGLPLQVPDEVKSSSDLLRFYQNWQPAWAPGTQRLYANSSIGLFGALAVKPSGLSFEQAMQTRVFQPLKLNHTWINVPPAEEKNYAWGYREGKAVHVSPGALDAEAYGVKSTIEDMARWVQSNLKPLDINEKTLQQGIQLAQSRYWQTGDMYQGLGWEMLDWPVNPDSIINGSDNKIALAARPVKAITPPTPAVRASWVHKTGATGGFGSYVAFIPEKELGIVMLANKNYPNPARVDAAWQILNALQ
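20 mM phosphate pH 7.0 + 0.01% (detergent screen) or 0.0001% Triton X-100; 5.3 nM AmpC reagent; cpd preinc 15 min RT; nitrocefin (800 uM stock) to start; A480 q20 s × 4 min; Activity was normalised to no-enzyme and no-compound control wells.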
NS1 inh: qHTS Assay for Inhibitors of Influenza NS1 Protein Function | AID 2326, 2010 | 270,000 compounds, 0.4% hits | Potency, µM (titrated, usually from 46.1 µM), for the others: at the highest dose activity, positive = more growth; calls by dose curve; note: potency is the fitted concentration of half-maximal effect; actives are rising curves; nearly all actives have a fitted effect of over 50% in size
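Compounds were scored for reversing the slow growth caused by influenza A NS1 in S. cerevisiae, measured by optical density at 600 nm. Assay medium contained 2% galactose at pH 6.0; NS1-free yeast of the same strain were the positive control.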
AmpC detergent: qHTS Inhibitors of AmpC Beta-Lactamase (assay with detergent) | AID 485294, 2010 | 370,000 compounds, 0.041% hits | Potency, µM (series often up to 114 µM), without a hit: top-dose activity change, negative = inhibition, hits mostly inhibitors | AmpC hydrolysis of nitrocefin, absorbance 480 nm, 0.01% Triton;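 note: potency is the fitted concentration of half-maximal effect; 0% = no-compound wells and -100% = no-enzyme wells; nearly all actives have a fitted effect of over 25% in size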
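AmpC (5.3 nM in the dispensed reagent) in 20 mM phosphate pH 7.0 with 0.01% (detergent screen) or 0.0001% Triton X-100 was preincubated with compounds for 15 min at room temperature. Nitrocefin was then added from an 800 uM solution, and hydrolysis was followed at 480 nm.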
Shiga inhibitor: A qHTS for Small Molecule Inhibitors of Shiga Toxin; AID 2315, 2010; inhibition, % at 38.7 µM; 290,000 compounds, 9.2% hits; Vero cells, Shiga toxin protein synthesis inhibition reporter; in the data active = inhibition mostly above about 28%, no sharp cut-off; inactive = mostly below about 43%; note: 0% is about no effect
* = called active by the depositor; ? = inconclusive; nt = no result shown; + = active, no number; [ ] = dose if it differs, or a comment. Unless noted, calls come from the whole dose curve; as a rule, active = well fitted curve in the direction sought with a large enough effect; inconclusive = small, poorly fitted or top-dose-only effect, or another doubt; inactive = no such curve, though single readings can be large; an effect the other way counts as inactive or inconclusive.

SMILES	CHX counter	AmpC inh no detg	NS1 inh	AmpC detergent	Shiga inhibitor
COc1ccc(-n2nc3c(N4CCCC(C(=O)NCCc5ccc(C)cc5)C4)nnc(C)c3c2C)cc1 (stereo not drawn)	nt	nt	nt	-3%	nt
CCOc1ccc(S(=O)(=O)Nc2cc(Cl)ccc2OC)c2cccnc12	nt	nt	nt	-1%	nt
CC(=O)Nc1cccc(C(=O)OCC(=O)NC(=O)c2ccccc2)c1	nt	-21%	nt	5%	nt
Cc1ccc(N/C=C/C(=O)c2ccc(C)cc2)cc1	65*	-8%	-11%	3%	124*
O=C(COc1ccc(F)c(Cl)c1)c1ccc[nH]1	36*	-20%	-9%	-11%	40
O=C(N/N=C/c1ccccc1)c1ccc2c(c1)OCO2	25	-14%	5%	4%	24
Nc1cccc(-c2cn3ccsc3n2)c1	nt	nt	nt	-5%	nt
Cn1c(Oc2ccccc2)nc2c1c(=O)n(Cc1ccc(Cl)cc1Cl)c(=O)n2C	nt	nt	nt	9%	nt
CC(C)(C)[C@@H]1C=C(C(=O)NCc2ccccc2)O[C@H](OCc2ccc(CO)cc2)C1	2	22%	0%	-5%	-10
COc1ccc(C(=O)/C=C/c2ccc(C)cc2)c(OC(=O)c2ccc([N+](=O)[O-])cc2)c1	32*	-19%	-2%	-4%	16
CC(C)c1ccc(-c2noc(SCC(=O)N3CCCCC3)n2)cc1	nt	nt	nt	2%	nt
CC(C)NS(=O)(=O)c1ccc(NC(=O)C(C)OC(=O)C2CCC2)cc1 (stereo not drawn)	nt	-23%	nt	-12%	nt
C=CCNC(=O)NC(=O)COC(=O)CC(NC(N)=O)c1ccc(Cl)cc1 (stereo not drawn)	-5	-19%	-4%	-13%	10
Cc1csc(NC(=O)c2ccc3ccccc3n2)n1	42*	-18%	2%	-20%	98*
COC(=O)c1cccc(NC(=O)/C=C/c2ccc([N+](=O)[O-])cc2)c1	10	-25%	-4%	-12%	13
Cc1nnc(SCc2cccc([N+](=O)[O-])c2)s1	18*	-15%	2%	2%	50
Cc1snc(SCC(=O)c2ccc(Cl)cc2)c1C#N	35*	-50%	11%	?	58*
COc1ccccc1CN1CCN(C2CCN(C(=O)NC(C)C)CC2)C(=O)C1=O	nt	nt	nt	12%	nt
CCc1ccccc1NC(=O)CCc1c(C)nc2cc(-c3ccccc3)nn2c1C	nt	nt	nt	4%	nt
c1ccc(SCc2cc(-c3ccccc3)no2)cc1	39*	-15%[2.29 µM]	-2%	-11%	82*
Cc1ccc(-c2nnc(SCC(C)C)n2C)cc1	34*	-11%	-18%	2%	138*
O=C(c1ccco1)c1coc2c1cc(O)c1ccccc12	32*	-44%	0%	-2%	100*
CC(=O)c1ccc(-c2c(C)cc3oc(=O)cc(-c4ccccc4)c3c2C)cc1	30*	-16%	nt	nt	+
COCc1cc(C)nc(SCC(=O)Nc2ccc3c(c2)OCO3)c1C#N	7	-25%	6%	-1%	10
COc1ccc(-n2nc(C(=O)Nc3cc(C)ccn3)c3c4ccccc4n(C)c3c2=O)cc1	nt	nt	nt	1%	nt
SMILES	CHX counter	AmpC inh no detg	NS1 inh	AmpC detergent	Shiga inhibitor
O=C(Cc1ccc(Cl)cc1)NNC(=O)C(=O)NC1CCCCC1	nt	-5%	nt	nt	nt
CCC(CC)C(=O)c1c[nH]c(C(=O)N2CCN(c3ccccc3F)CC2)c1	-2	-41%	nt	-12%	-9
Cc1ccc(N2C(=O)c3ccccc3NC2c2ccccc2O)cc1 (stereo not drawn)	36*	-39%	-3%	-9%	79*
O=C(Oc1ccc(F)cc1C(=O)/C=C/c1cccs1)c1cccc([N+](=O)[O-])c1	17	-23%	-9%	?	49*
CCSc1nnc(-c2ccccc2N=Cc2c(C)[nH]n(-c3ccccc3)c2=O)c(=O)[nH]1	13*	-24%	12%	?	17
COc1ccc(C(=O)Nc2ccc(NC(=O)c3cccs3)cn2)cc1	20*	-25%	-5%	3%	43
COc1ccc(/C=C2\SC(=S)N(C(C)C(=O)NC3C=CS(=O)(=O)C3)C2=O)cc1 (stereo not drawn)	23*	28%	-13%	-5%	31*
O=C(N/N=C/c1ccco1)c1cccc(N2CCCC2=O)c1	29*	-19%	-1%	-3%	+
COc1ccccc1NC(=O)Cn1nnc(-c2ccccc2NC(=O)c2cc3ccccc3oc2=O)n1	39*	-27%	0%	5%	80*
COc1ccc(NC(=O)/C=C/c2ccc3c(c2)OCO3)cc1	48*	-29%	-5%	4%	78*
Cc1ccc(NC(=O)Nc2nnc(Cc3ccc(F)cc3)s2)cc1	16	-38%	-2%	1%	42*
O=C(CSc1nccc(=O)[nH]1)c1cc2ccccc2o1	34*	-44%	6%	7%	47*
COc1ccc(N(CC(=O)Nc2cccc(SC)c2)S(C)(=O)=O)cc1	23*	-30%	-30%	-14%	49*
CCOc1ncccc1C(=O)OCC(=O)c1cc(C)n(Cc2ccco2)c1C	27*	28%	-4%	-13%	67*
Cc1ccnc(NC(=O)c2ccccc2[N+](=O)[O-])c1	19*	-18%	-3%	1%	19
Cc1ccc(Nc2c(-c3ccc(N4CCOCC4)cc3)nc3cccc(C)n23)cc1	nt	nt	nt	2%	nt
COC(=O)c1ccccc1NC(=O)CSc1nc2ccccc2nc1Cc1ccc(F)cc1	nt	nt	nt	25%	nt
O=C(c1cc(COc2ccc(F)cc2Cl)on1)N1CCc2sccc2C1	26*	-9%	2%	-1%	43*
O=C(Nc1ccc2[nH]ncc2c1)c1ccccc1Br	18*	-15%	-9%	-1%	22
COc1ccc(-c2noc(-c3cccnc3NCc3ccco3)n2)cc1	nt	nt	nt	27%	nt
CCCOC(=O)CCn1c(=S)oc2ccccc21	39*	11%	-47%	-10%	76*
CCOC(=O)Cn1ncc(-c2ccccc2)c1N	29*	-13%	-2%	8%	68*
CC(=O)Nc1ccc2nc(NC(=O)COc3ccccc3)sc2c1	15	-31%	nt	-6%	25
O=C(O)/C=C/C(=O)Nc1cccc2cccnc12	-3	-12%	8%	-1%	33
C/C(CC(=O)Nc1ccccn1)=N\NC(=O)c1ccncc1	-5	-4%	-7%	?	-3
SMILES	CHX counter	AmpC inh no detg	NS1 inh	AmpC detergent	Shiga inhibitor
CCOc1ccc(CN2CCC(C(=O)Nc3cccc(-c4ccn[nH]4)c3)CC2)cc1Cl	24*	-15%	12%	3%	43*
COc1ccc(S(=O)(=O)N2CCOCC2)cc1NC(=O)CSc1nnc2ccccn12	-3	-25%	4%	?	-7
C=CCn1c(Cc2csc(N)n2)nnc1SCC(=O)Nc1ccccc1C(F)(F)F	1	-7%	-2%	2%	-10
Cc1c(C(=O)N(C)C2CCCCC2)sc2nc3ccc(N)cc3n12	31*	nt	nt	nt	43*
CC(C)NS(=O)(=O)c1ccc(OCC(=O)N(C)Cc2ccccc2)cc1	-1	11%	-1%	1%	-8
COC(=O)[C@H](CC(C)C)NC(=O)NCCC1=CCCCC1	4	11%	-2%	0%	15

From PubChem BioAssay
